Several values for one entry are separate records, joined by “and”; a condition that tells them apart may be missing. Equal entries are not always repeated. The campaign covered roughly 16,000 compounds. About 5,100 (32%) were called active. Another 25% or so got no clear call; they are omitted. Calls follow the shape of the dose curve; as a rule, active = well fitted curve in the direction sought with a large enough effect; inconclusive = small, poorly fitted or top-dose-only effect, or effect the other way; inactive = no such curve, though single readings can be large or run the other way. Some of the results follow. Some structures have more than one record in an assay (separate samples or runs), and their calls can disagree.

This note sets out measurements from PubChem BioAssay AID1851 (National Center for Advancing Translational Sciences (NCATS), 2009).
% is scaled to controls: 0 for no effect and ±100 for the full control effect.

The test deals with Cytochrome P450 3A4 (Homo sapiens) (UniProt P08684). Description: Cytochrome panel assay with activity outcomes. The following applies: recombinant CYP, pro-luciferin dealkylation, luminescence, p450-cyp3a4; series mostly up to 57.1 µM; activity, negative = inhibition: at the top concentration.
Chain of Cytochrome P450 3A4 (Homo sapiens) (P08684 whole entry, looked up): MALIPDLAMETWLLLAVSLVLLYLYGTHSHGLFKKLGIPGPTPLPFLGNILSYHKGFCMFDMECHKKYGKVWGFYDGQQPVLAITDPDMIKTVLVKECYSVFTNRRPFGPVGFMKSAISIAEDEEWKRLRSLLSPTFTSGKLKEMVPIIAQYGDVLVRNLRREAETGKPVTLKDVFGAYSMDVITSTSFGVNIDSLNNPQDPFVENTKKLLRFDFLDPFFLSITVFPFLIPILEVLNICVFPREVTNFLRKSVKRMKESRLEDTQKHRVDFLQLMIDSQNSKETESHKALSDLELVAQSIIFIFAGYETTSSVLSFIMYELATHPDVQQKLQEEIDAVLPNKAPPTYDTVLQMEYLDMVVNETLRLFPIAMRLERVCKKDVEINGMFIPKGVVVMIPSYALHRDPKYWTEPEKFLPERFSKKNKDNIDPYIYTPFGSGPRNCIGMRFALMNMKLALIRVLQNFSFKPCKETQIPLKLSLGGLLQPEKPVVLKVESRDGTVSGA
On to `Cn1ccnc1`, for which the “activity, negative = inhibition” value is 4.6% (inactive).
The term AC50 denotes the concentration at which the activity in the assay is half-maximal. `CCC(=O)O[C@@](Cc1ccccc1)(c1ccccc1)[C@@H](C)CN(C)C`: the AC50 is 5.01 µM (active).
As to `FC(F)(F)c1nc2ccc(SSc3ccc4nc(C(F)(F)F)[nH]c4c3)cc2[nH]1`, the “activity, negative = inhibition” value is 4.91% [at 11.4 µM] (inactive).
`CCOP(=O)(CN(CC)CCNP(=O)(OCC)OCC)OCC`: the activity, negative = inhibition is 10.5% [at 2.29 µM] (inactive).
With `CCNC(=O)[C@@H]1O[C@@H](n2cnc3c(N)ncnc32)[C@@H](O)[C@H]1O`, the “activity, negative = inhibition” value is -2.41% (inactive).
Turning to `CC(C)CCC[C@@H](C)[C@@H]1CC[C@@H]2[C@H]3CC[C@H]4C[C@@H](N)CC[C@@]4(C)[C@@H]3CC[C@]21C`, the activity, negative = inhibition was 0.227% [at 11.4 µM] (inactive).
Take `CCN1CCC2(CC1)NC(CO)(CO)CO2`: the “activity, negative = inhibition” value is 4.42% (inactive).
As for `CC(NCc1ccc(Cl)cc1)C(O)c1ccccc1` (stereo not drawn), the “activity, negative = inhibition” value is -27% (inactive).
Take `O=C(O)CCCc1ccc(N(CCCl)CCCl)cc1`: the “activity, negative = inhibition” value is -11.3% [at 25.6 µM] (inactive).
Regarding `Cc1cc2c(C(F)(F)F)cc(=O)oc2c2c1NCCC2`, the “activity, negative = inhibition” value is -22.3% (inactive).
With `CN1CCN(c2ncc3ncc(=O)n(C)c3n2)CC1`, the “activity, negative = inhibition” value was 0.0574% (inactive).
Same read-out and setting: as for `C[C@H](N)[C@@H](O)c1ccccc1`, the figure is 0.449% [at 25.6 µM] (inactive).
For the molecule `Cc1ccc(C(=O)C2C(=O)c3ccccc3C2=O)cc1`, the activity, negative = inhibition was -18.3% [at 11.4 µM] (inactive).
Consider `CN(C)c1ccc(NC(=O)CN2C(=O)CN=C(c3ccccc3)c3ccccc32)cc1`, for which the AC50 was 4.47 µM (active).
Consider `O=C(Oc1ccccc1)N1CCC[C@@]2(CCN(C(c3ccccc3)c3ccccc3)C2)C1`, for which the AC50 is 10 µM (active).
Regarding `NC(N)=NCCC[C@H](N)C(=O)O`, the activity, negative = inhibition entry is “inactive”.
Take `NC(=O)CN1C[C@@H](O)CC1=O`: the “activity, negative = inhibition” value was -2.79% (inactive).
As to `CNC(=O)OCC[N+](C)(C)C`, the “activity, negative = inhibition” value was -8.08% (inactive).
In the case of `C[C@@]12CC[C@H](O)C[C@@H]1CC[C@H]1[C@@H]2C[C@@H](O)[C@]2(C)[C@@H](C3=CC(=O)OC3)CC[C@]12O`, the “activity, negative = inhibition” value is 2.53% [at 25.6 µM] (inactive).
Still for that read-out and setting: the same measure for `CCC(COC(=O)NC)NC(=O)Oc1ccccc1` (stereo not drawn): 13.4% (inactive).
In the case of `CN1CC[C@@]2(CCCN(C(=O)Oc3ccccc3)C2)C1`, the AC50 was 12.6 µM (active).
For the molecule `Oc1cccc2cccnc12`, the activity, negative = inhibition was -3.42% [at 11.4 µM] (inactive).
Turning to `O=c1cccc2n1CC1CNC[C@H]2C1`, the activity, negative = inhibition result is “inactive”.
`C[C@H](CCC(=O)O)[C@H]1CC[C@]2(C)[C@@H]3C(=O)C[C@H]4C(C)(C)[C@@H](O)CC[C@]4(C)[C@H]3C(=O)C[C@@]12C`: the activity, negative = inhibition was -2.04% [at 11.4 µM] (inactive).
Same read-out and setting: as for `O=c1[nH]cnc2[nH]cc(CN3CCCCC3)c12`, the figure is -10.7% [at 11.4 µM] (inactive); as for `O=c1oc(Cl)c(Cl)c2ccccc12`, 6.83% (inactive).
Regarding `Cc1nccc2c1[nH]c1ccccc12`, the AC50 result was “inactive and 3.98 µM (active)”.
As for `C[N+](C)(C)CC(=O)O`, the “activity, negative = inhibition” value was -1.03% (inactive).
Still for that read-out and setting: the same measure for `CC[C@H](C)C(=O)O[C@@H]1[C@H](O)[C@@H]2[C@H](CN3C[C@@H](C)CC[C@@H]3[C@@]2(C)O)[C@@H]2C[C@@]34O[C@@]5(O)[C@@H](OC(=O)[C@](C)(O)CC)CC[C@@]3(C)[C@H]5[C@H](OC(C)=O)[C@@H](OC(C)=O)[C@H]4[C@]12O`: 2.61% [at 25.6 µM] (inactive); for `CN(C)CCCNc1c2c(nc3ccc(Cl)cc13)CCCC2`: 0.971% [at 11.4 µM] (inactive).
Turning to `S=C=Nc1cccc(C2(N3CCCCC3)CCCCC2)c1`, the half-maximal activity concentration (AC50) was 15.8 µM (active).
On to `O=C(c1ccc(-c2nnc(Nc3ccccc3)c3ccccc23)cc1)N1C[C@H]2C[C@H](C1)c1cccc(=O)n1C2`, for which the AC50 is 31.6 µM (active).
For `C[C@@H]1[C@@H]2Cc3ccc(O)cc3[C@@]1(C)CCN2CC1CC1`, the “activity, negative = inhibition” value is 18.4% (inactive).
Consider `CNCCCc1ccccc1`, for which the “activity, negative = inhibition” value was -2% (inactive).
For the molecule `COc1ccc(OCC(=O)Nc2ccc(Cl)cc2C(=O)c2ccccc2)cc1`, the AC50 is 2.24 µM (active).
For `Fc1ccc(CCNCc2ccc(Cl)c(Cl)c2)cc1`, the “activity, negative = inhibition” value was -18.5% [at 2.29 µM] (inactive).
Turning to `O=C1c2cc([N+](=O)[O-])ccc2-c2ccc3c4ccc5c6c(ccc(c7ccc1c2c73)c64)C(=O)c1cc([N+](=O)[O-])ccc1-5`, the activity, negative = inhibition is -21% [at 11.4 µM] (inactive).
`Cc1ccc(S(=O)(=O)NCC2CCC(C(=O)N3CCC4(CC3)OCCO4)CC2)cc1` (stereo not drawn): the AC50 was 15.8 µM (active).
Regarding `COc1cc2c3cc1Oc1c(O)c(OC)cc4c1[C@@H](Cc1ccc(cc1)Oc1cc(ccc1O)C[C@H]3N(C)CC2)N(C)CC4`, the activity, negative = inhibition is -12.1% [at 11.4 µM] (inactive).
The same measure, in the same setting: the same measure for `N[C@@H](Cc1ccccc1)P(=O)(O)O`: -2.63% [at 11.4 µM] (inactive); for `C[C@]12CC[C@@H]3[C@H](CCC4=CC(=O)CC[C@]43C)[C@]1(O)CC[C@@]2(O)C(=O)CO`: -0.348% [at 11.4 µM] (inactive).
Same read-out and setting: as for `C[As+](C)(c1ccc(Br)c([N+](=O)[O-])c1)c1ccc(Br)c([N+](=O)[O-])c1.O=[N+]([O-])O`, the figure is -4.86% [at 11.4 µM] (inactive); as for `ClCCNc1nc2ccc(Cl)cc2[nH]1`, 13.4% (inactive).
